Screening results as filed in PubChem.
Rows were chosen to be rich in hits. Some 5% of all compounds tested hit in one or more screens of this group.
USP7 inh: human USP7 deubiquitinase inhibition; 47,000 tested, 0.3% active; inhibition, % at 20 µM; purified USP7, Ub-rhodamine cleavage fluorescence; AID 1645854; Q93009
USP8 inh: human USP8 deubiquitinase inhibition | P40818 | purified USP8, Ub-rhodamine cleavage fluorescence, 30 min | inhibition, % at 20 µM | 47,000 tested, 4.2% active | AID 1645853
UCHL1 inh: human UCHL1 deubiquitinase inhibition | purified UCHL1, Ub-rhodamine cleavage fluorescence | inhibition, % at 20 µM | 47,000 tested, 0.2% active
Target sequence (P09936 whole entry, looked up): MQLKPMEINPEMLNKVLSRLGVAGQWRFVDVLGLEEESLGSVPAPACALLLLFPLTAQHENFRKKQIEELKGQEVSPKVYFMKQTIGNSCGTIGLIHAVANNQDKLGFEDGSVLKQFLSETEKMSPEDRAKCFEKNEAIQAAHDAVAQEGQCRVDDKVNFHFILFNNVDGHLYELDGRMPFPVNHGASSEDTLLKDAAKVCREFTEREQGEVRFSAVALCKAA
USP10 inh: inhibitors of human USP10 deubiquitinase | inhibition, % at 20 µM | 47,000 tested, 1.1% active | purified USP10, Ub-rhodamine fluorescence, 60 min
Hits are given with their value. Rule as the data show it: active = inhibition above about 30%; inactive = the rest.

Results for COc1ccc(C2/C(=C(\O)c3ccccc3)C(=O)C(=O)N2c2cccc(C(F)(F)F)c2)cc1 (stereo unspecified) ?
USP7 inh: inactive; USP8 inh: inactive; UCHL1 inh: inactive; USP10 inh: 30

Results for Cc1cc(C)c(Cn2nc(C(C)(C)C)cc2C(=O)Nc2ccc3c(c2)OCO3)c(C)c1 ?
USP7 inh: inactive; USP8 inh: inactive; UCHL1 inh: inactive; USP10 inh: inactive

What do the screens show for `O=C(c1c(F)cccc1F)N1CC2CCCN2c2ccc(C(F)(F)F)cc21` (stereo unspecified)?
USP7 inh: inactive; USP8 inh: 34; UCHL1 inh: inactive; USP10 inh: inactive

Results for CCOc1ccccc1C(=O)NCC(=O)OC(C(=O)c1c[nH]c2ccccc12)c1ccccc1 (stereo unspecified) ?
USP7 inh: inactive; USP8 inh: inactive; UCHL1 inh: inactive; USP10 inh: inactive

How did CC(=O)N(O)[C@@H]1c2cc(C#N)ccc2OC(C)(C)[C@H]1O do in these assays?
USP7 inh: inactive; USP8 inh: 34; UCHL1 inh: inactive; USP10 inh: inactive

What do the screens show for `COc1cccc(OCCOCC(O)CN2CCN(c3ccccn3)CC2)c1` (stereo unspecified)?
USP7 inh: inactive; USP8 inh: inactive; UCHL1 inh: inactive; USP10 inh: inactive

Results for O=C(CCc1nnc2ccc(N3CCCCC3)nn12)NC1CCCCC1 ?
USP7 inh: inactive; USP8 inh: inactive; UCHL1 inh: inactive; USP10 inh: inactive

Results for CCN1CCc2nc(-c3ccccc3)n(CC(=O)N3CCOc4ccc(C)cc43)c(=O)c2C1 ?
USP7 inh: inactive; USP8 inh: 59; UCHL1 inh: inactive; USP10 inh: inactive

What do the screens show for `COc1ccc(C(=O)Nc2ccccc2C(=O)NC(Cc2ccc(O)cc2)C(=O)NNC(=O)c2ccccc2Cl)cc1` (stereo unspecified)?
USP7 inh: inactive; USP8 inh: 59; UCHL1 inh: inactive; USP10 inh: 62

Results for COc1ccc(C2CN(Cc3ccncc3)CCN2C(C)=O)cc1 (stereo unspecified) ?
USP7 inh: inactive; USP8 inh: inactive; UCHL1 inh: inactive; USP10 inh: inactive

Results for CO[C@@H]1CC[C@H]2C[C@@H]1[C@@H](Oc1ccccn1)CN2C(=O)CO ?
USP7 inh: inactive; USP8 inh: inactive; UCHL1 inh: inactive; USP10 inh: inactive

What do the screens show for `CCOC(=O)C1CCN(Cc2cc(=O)oc3cc(O)c(O)cc23)CC1`?
USP7 inh: 52; USP8 inh: 91; UCHL1 inh: 76; USP10 inh: 34

Results for COc1ccc(NC(=O)Cn2c(=O)n(C3CCCCC3)c(=O)c3ccccc32)cc1 ?
USP7 inh: inactive; USP8 inh: inactive; UCHL1 inh: inactive; USP10 inh: inactive

Results for c1ccc(-n2nnc(-c3noc(-c4ccccn4)n3)c2-c2ccncc2)cc1 ?
USP7 inh: inactive; USP8 inh: 32; UCHL1 inh: inactive; USP10 inh: inactive

Results for COc1ccc(CNC(=O)Nc2cccc3ccccc23)cc1 ?
USP7 inh: inactive; USP8 inh: 97; UCHL1 inh: inactive; USP10 inh: inactive

Results for CCCCCCC(C)/C=C(C)/C=C/C(=O)N[C@H]1CC2(O[C@H]1O)[C@@H]1O[C@@H]1C(=O)[C@@H]1O[C@@H]12 (stereo partly specified) ?
USP7 inh: inactive; USP8 inh: inactive; UCHL1 inh: inactive; USP10 inh: inactive

How did Cc1ccc(Cn2c(=O)c3ncccc3n(CC(=O)NCc3ccc(F)cc3)c2=O)cc1 do in these assays?
USP7 inh: inactive; USP8 inh: 81; UCHL1 inh: inactive; USP10 inh: 34

Results for CCCCN(CC)c1ncnc2c1sc1nc(-c3ccco3)c3c(c12)CC(C)(C)OC3 ?
USP7 inh: inactive; USP8 inh: 59; UCHL1 inh: inactive; USP10 inh: inactive

What do the screens show for `CCN1CCN(C2(CNC(=O)c3ccc(OC(C)C)cc3)CCCCC2)CC1`?
USP7 inh: inactive; USP8 inh: inactive; UCHL1 inh: inactive; USP10 inh: inactive

How did O=C(Nc1ccccc1)c1ccc2c(c1)CC(c1ccccc1)OC2=O (stereo unspecified) do in these assays?
USP7 inh: inactive; USP8 inh: 32; UCHL1 inh: inactive; USP10 inh: inactive

What do the screens show for `Cc1cc(C(=O)CN2CCN(Cc3ccc4c(c3)OCO4)CC2)c(C)n1-c1ccc2c(c1)OCO2`?
USP7 inh: inactive; USP8 inh: inactive; UCHL1 inh: inactive; USP10 inh: inactive

Results for COc1cc(CNC(=O)c2cnc3c(C)cccn3c2=O)cc(OC)c1OC ?
USP7 inh: inactive; USP8 inh: inactive; UCHL1 inh: inactive; USP10 inh: inactive
